# The source made the active and inactive calls. Unless noted, the rule behind the calls is not given here.
# What was measured:
# [1] = compound effects on lung adenocarcinoma cell viability – A549, calcein-AM fluorescence, 48 h, basal, profiling panel (AID 1162); details: higher = more signal; note: test concentration not given here
# [2] = compound effects on differentiated 3T3-L1 adipocyte viability – cell-based, 3T3-L1 adipocytes, calcein-AM fluorescence, 48 h, basal, profiling panel (AID 1163); details: 3T3-L1 adipocytes viability, higher = more signal; note: test concentration not given here
# [3] = compound effects on hepatocellular carcinoma cell viability – HepG2, calcein-AM fluorescence, 48 h, basal, profiling panel (AID 1164); details: higher = more signal; note: test concentration not given here
# [4] = compound effects on multiple myeloma cell viability – MM1S, calcein-AM fluorescence, 48 h, basal, profiling panel (AID 1165); details: higher = more signal;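 note: viability of MM1S multiple myeloma cells under basal unstimulated conditions; test concentration not given here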
# [5] = calcein-AM signal in unstimulated myeloma cells – cell-based, calcein-AM fluorescence, 48 h, PK04 Diversity Set, profiling panel (AID 1166); details: RPMI8226 myeloma viability, higher = more signal;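 note: cells grown under basal conditions without added stimulus; test concentration not given here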
# [6] = JC-1 mitochondrial signal, unstimulated HepG2 cells – cell-based, JC-1 fluorescence, 24 h, 100 nL compound, profiling panel (AID 1167); details: HepG2 mitochondrial potential, higher = more signal; note: test concentration not given here
# [7] = JC-1 mitochondrial signal, unstimulated adipocytes – cell-based, JC-1 fluorescence, 3T3-L1 adipocytes, 24 h, 100 nL compound, profiling panel (AID 1168); details: JC-1 mitochondrial fluorescence, higher = more signal, called active from +8 up or from −8 down; note: test concentration not given here
# [8] = JC-1 mitochondrial signal, unstimulated myeloma cells – cell-based, JC-1 fluorescence, RPMI8226, 24 h, 100 nL compound, profiling panel (AID 1169); details: JC-1 mitochondrial potential fluorescence, higher = more signal; note: test concentration not given here
# [9] = JC-1 mitochondrial signal, unstimulated MM1S myeloma – cell-based, JC-1 fluorescence, 24 h, 100 nL compound, profiling panel (AID 1170); details: MM1S mitochondrial potential, higher = more signal; note: test concentration not given here
# [10] = resazurin metabolic signal in A549 cells – cell-based, resazurin fluorescence, 24 h, PK04 Diversity Set, profiling panel (AID 1171); details: A549 viability, higher = more signal, called active from +8 up or from −8 down; note: test concentration not given here
# [11] = resazurin metabolic signal in HepG2 cells – cell-based, resazurin fluorescence, 24 h, PK04 Diversity Set, profiling panel (AID 1172); details: HepG2 viability, higher = more signal; note: test concentration not given here
# [12] = budding yeast growth changes without added modifier – OD600, strain BY4716, 24 h, basal condition, primary screen (AID 1173); details: S. cerevisiae BY4716 growth, OD600, 24 h; higher = more signal, called active from +8 up or from −8 down
# [13] = viability profiling in MM1S myeloma cells – cell-based, resazurin fluorescence, basal, 24 h, PK04 Diversity Set, profiling panel (AID 1174); details: higher = more signal, called active from +8 up or from −8 down; note: test concentration not given here
# [14] = target: Dihydroorotate dehydrogenase (quinone), mitochondrial (Plasmodium falciparum (isolate 3D7)) (UniProt Q08210); test: inhibition of P. falciparum DHODH – biochemical, C-terminal His tag, absorbance 600 nm, primary screen (AID 1175); details: PfDHODH enzyme, DCIP absorbance 600 nm; higher = more signal, called active from +8 up or from −8 down;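 note: recombinant parasite enzyme with a five histidine tag at its C terminus; test concentration not given here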
# [15] = inhibition of PAO1 biofilm formation – strain PAO1, LB-PBS medium, absorbance 600 nm, primary screen (AID 1176); note: test concentration not given here; details: P. aeruginosa PAO1 growth/biofilm, A600, 12 h; higher = more signal
# [16] = growth modulation of vineyard yeast isolate – strain RM11-1a, OD600, basal, 24 h, primary screen (AID 1177);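 note: cultures grown under basal conditions with no added stressor; test concentration not given here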; details: S. cerevisiae RM11-1a growth, OD600, 24 h; higher = more signal, called active from +8 up or from −8 down
# [17] = growth of efflux-deficient E. coli DRC39 – strain DRC39, OD650, 24 h, E. coli filamentation inducers, primary screen (AID 1178);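 note: growth measured as culture turbidity by optical density at 650 nm; test concentration not given here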; details: E. coli DRC39 acrAB, higher = more signal, called active from +8 up or from −8 down
# [18] = growth of efflux-deficient E. coli DRC39 – strain DRC39, OD650, 48 h, E. coli filamentation inducers, primary screen (AID 1179);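 note: screen aims at cell division blockers that make cells filament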; details: E. coli DRC39 delta-acrAB growth, higher = more signal, called active from +8 up or from −8 down
# [19] = viability profiling in RPMI8226 myeloma cells – cell-based, resazurin fluorescence, basal, 24 h, PK04 Diversity Set, profiling panel (AID 1180); details: higher = more signal;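 note: RPMI8826 multiple myeloma cell line at 5000 cells per well; test concentration not given here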
# [20] = target: E3 ubiquitin-protein ligase XIAP (Homo sapiens) (UniProt P98170); test: small molecules binding XIAP protein – biophysical, small-molecule microarray, fluorescence 635 nm, primary screen (AID 1181); details: higher = more signal;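 note: score merges 667 nm emission and signal to noise over triplicate slides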
# E3 ubiquitin-protein ligase XIAP (Homo sapiens), sequence (P98170 whole entry, looked up): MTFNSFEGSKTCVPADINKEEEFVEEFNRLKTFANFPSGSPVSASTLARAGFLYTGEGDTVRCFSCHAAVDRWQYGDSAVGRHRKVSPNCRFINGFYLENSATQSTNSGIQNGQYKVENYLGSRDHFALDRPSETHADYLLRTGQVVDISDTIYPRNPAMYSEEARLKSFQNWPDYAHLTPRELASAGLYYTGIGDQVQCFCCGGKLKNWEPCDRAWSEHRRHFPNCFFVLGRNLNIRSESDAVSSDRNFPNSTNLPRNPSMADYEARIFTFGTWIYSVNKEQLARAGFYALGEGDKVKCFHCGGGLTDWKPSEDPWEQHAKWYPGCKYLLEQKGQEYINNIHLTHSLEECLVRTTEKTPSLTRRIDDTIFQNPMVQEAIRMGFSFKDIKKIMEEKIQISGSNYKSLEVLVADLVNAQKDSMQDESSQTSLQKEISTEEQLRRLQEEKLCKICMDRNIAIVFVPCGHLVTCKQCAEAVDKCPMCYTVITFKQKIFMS
# Dihydroorotate dehydrogenase (quinone), mitochondrial (Plasmodium falciparum (isolate 3D7)), sequence (Q08210 whole entry, looked up): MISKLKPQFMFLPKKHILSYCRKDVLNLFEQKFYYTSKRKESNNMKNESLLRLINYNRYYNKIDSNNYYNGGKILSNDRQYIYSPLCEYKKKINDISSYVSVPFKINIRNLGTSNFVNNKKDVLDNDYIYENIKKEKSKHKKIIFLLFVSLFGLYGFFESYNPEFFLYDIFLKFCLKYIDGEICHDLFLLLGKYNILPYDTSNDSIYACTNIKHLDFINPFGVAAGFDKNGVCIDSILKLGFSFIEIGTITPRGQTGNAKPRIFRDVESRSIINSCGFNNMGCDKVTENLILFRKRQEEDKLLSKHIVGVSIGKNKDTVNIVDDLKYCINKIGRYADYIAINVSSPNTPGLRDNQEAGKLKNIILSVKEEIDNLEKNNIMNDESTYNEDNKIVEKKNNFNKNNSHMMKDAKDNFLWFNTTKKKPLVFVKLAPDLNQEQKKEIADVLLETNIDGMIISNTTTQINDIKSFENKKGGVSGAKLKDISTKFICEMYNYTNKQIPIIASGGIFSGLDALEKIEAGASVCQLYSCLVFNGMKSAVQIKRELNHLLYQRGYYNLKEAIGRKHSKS
SMILES,z-score [1],z-score [2],z-score [3],z-score [4],z-score [5],z-score [6],z-score [7],z-score [8],z-score [9],z-score [10],z-score [11],z-score [12],z-score [13],composite z-score [14],z-score [15],z-score [16],z-score [17],z-score [18],z-score [19],composite z-score [20]
O=C1NC(=O)C2C1C=CC(C(O)C1CCCCC1)N2Nc1ccccn1 (stereo not given),-1.05,-0.608,-0.484,-0.0776,-0.76,-1.45,-0.894 (inactive),-0.573,-0.9,-0.606 (inactive),-0.864,0.876 (inactive),-1.27 (inactive),0.583 (inactive),2.68 (inactive),0.209 (inactive),-1.02 (inactive),-0.286 (inactive),-1.33,-0.0663
COCCCNC(=O)[C@@]1(Cc2ccccc2I)c2ccccc2C(=O)N(C2CCCCC2)[C@H]1c1ccc(CO)cc1,-0.126,0.2,-0.335,-0.339,-0.0802,1.29,-0.276 (inactive),-0.794,-1.01,1.59 (inactive),1.12,-0.6 (inactive),0.28 (inactive),0.154 (inactive),1.13 (inactive),-0.244 (inactive),0.319 (inactive),0.26 (inactive),0.448,-0.0343
C=C(COC)/C(=C/C[C@@H](OC(C)=O)c1cccc(OCCO)c1)c1cnc2ccccc2c1,0.37,1.35,-0.705,-0.588,-0.461,0.902,-0.0217 (inactive),0.0629,0.627,-0.736 (inactive),-0.469,-7.06 (inactive),-0.732 (inactive),-7.29 (inactive),0.203 (inactive),0.179 (inactive),-0.672 (inactive),-0.303 (inactive),-0.311,0.133
CCOC(=O)C[C@H]1[C@H](OC(=O)c2cc3ccccc3oc2=O)[C@@H](NC(=O)Cc2ccc(OC)cc2)c2cc(OCCCO)ccc2N1C(=O)Cc1ccc(OC)cc1,1.16,1.68,0.37,0.789,0.148,0.164,-0.3 (inactive),0.301,-0.985,0.551 (inactive),1.04,-3.03 (inactive),1.26 (inactive),-0.317 (inactive),-0.234 (inactive),-1.01 (inactive),1.76 (inactive),0.248 (inactive),0.918,0.177
CCOC(=O)C1=C[C@@H](C(C)(C)C)N(S(=O)(=O)c2ccc(C)cc2)[C@H]1c1ccc(OC)cc1,0.279,-0.276,-0.778,-1.04,-1.23,4.09,-0.305 (inactive),-0.589,-0.676,2.62 (inactive),-0.294,1.9 (inactive),-0.0789 (inactive),-0.0972 (inactive),-0.473 (inactive),1.88 (inactive),0.33 (inactive),-0.27 (inactive),-1.23,-0.149

# From PubChem BioAssay
